PLK1 PBD block: qHTS for Inhibitors of PLK1-PDB (polo-like kinase 1 - polo-box domain): Primary Screen; Plk1 PBD binding of FITC phosphopeptide, fluorescence polarization; Potency, µM, hits mostly inhibitors; actives 2.8% (n = 360,000); AID 720504, 2013; Serine/threonine-protein kinase PLK1 (Homo sapiens), P53350; further: series mostly up to about 57 µM; nearly all actives have a fitted effect of over 65% in size
BAZ2B inh: qHTS Assay for Inhibitors of BAZ2B | Bromodomain adjacent to zinc finger domain protein 2B (Homo sapiens), Q9UIF8 | AlphaScreen BAZ2B-H3K14Ac peptide displacement | Potency, µM (series often up to 114 µM), hits mostly inhibitors | actives 4.4% (n = 360,000) | AID 504333, 2011; further: nearly all actives have a fitted effect of over 60% in size
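Inhibition is scored as reduced AlphaScreen emission. The BAZ2B/b-H3(5-23)K14Ac complex (50 nM each) in PBS pH 7.4, 0.01% Tween-20 meets compound (up to 110 uM) for 30 min at RT before bead addition.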
G9a block: qHTS Assay for Inhibitors of Histone Lysine Methyltransferase G9a; G9a H3K9 monomethylation, AlphaScreen, 2 h; actives 8.8% (n = 350,000); Histone-lysine N-methyltransferase EHMT2 (Homo sapiens), Q96KQ7; AID 504332, 2011; Potency, µM (titrated, usually from 102 µM), hits mostly inhibitors; further: nearly all actives have a fitted effect of over 75% in size
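Methyltransferase reactions run at room temperature for 2 h (20 nM enzyme, 500 nM biotin-H3K9 peptide, 20 uM SAM) after a 15 min compound preincubation; product detected by AlphaScreen beads and anti-H3K9me1 antibody.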
HP1b chromo inh: HTS for Inhibitors of HP1-beta Chromodomain Interactions with Methylated Histone Tails. Potency, µM (highest dose often 114 µM), hits mostly inhibitors. AlphaScreen HP1-beta / biotin-H3K9me3 peptide binding. actives 0.56% (n = 390,000). Chromobox protein homolog 1 (Homo sapiens), P83916; further: nearly all actives have a fitted effect of over 70% in size
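Compound inhibition of the preformed complex between 50 nM HP1-beta and 50 nM biotinylated H3K9me3 peptide was read by AlphaScreen. Buffer was PBS pH 7.4 with 0.01% Tween-20. Incubations ran 30 min at room temperature, with 10 ug/mL donor/acceptor beads.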
VDR inh: Inhibitors of the vitamin D receptor (VDR): qHTS; Vitamin D3 receptor (Homo sapiens), P11473; VDR-SRC2-3 peptide fluorescence polarization, 2 h; Potency, µM, usual class: inhibitors; actives 0.93% (n = 400,000)
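Measured by FP: displacement of SRC2-3 coactivator peptide from VDR by library compounds, following a two-hour ambient incubation.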
JMJD2A Tudor inh: qHTS Assay for Inhibitors of JMJD2A-Tudor Domain | AlphaScreen JMJD2A-Tudor / H3K4me3 peptide binding | Potency, µM (doses to about 114 µM), hits mostly inhibitors | actives 4.4% (n = 390,000) | AID 504339, 2011; further: nearly all actives have a fitted effect of over 50% in size
Each line names hits and unclear results; the compound was inactive in the other large screens. Sampled rows, rich in hits. Any-hit rate of the full collection: about 11%. The call rests on the fitted dose curve; in most records, active means well fitted curve in the direction sought with a large enough effect; inconclusive means small, poorly fitted or top-dose-only effect, or another doubt; inactive means no such curve, though single readings can be large; an effect the other way counts as inactive or inconclusive.

O=C(Nc1ccc(-c2csc(-c3ccccc3)n2)cc1)c1ccccc1Cl	none
O=C(CN1CCN(c2ccc(Cl)cc2)CC1)Nc1ccc(F)cc1F	none (no result: PLK1 PBD block)
Cc1nc(C)c(C(=O)NNC(=O)c2ccc(Br)cc2)s1	none
CCc1ccc(NC(=O)c2cc(S(=O)(=O)N3CCc4ccccc43)cn2C)cc1	none
CCCC(=O)Nc1ccc2c(c1)nc1n2CCN(C2CCCCC2)C1	PLK1 PBD block inconclusive, G9a block 13µM, JMJD2A Tudor inh inconclusive
Cc1ccc(Cn2ccn(Cc3ccccc3C)c(=O)c2=O)cc1	BAZ2B inh inconclusive (no result: PLK1 PBD block)
CC1=C(C)/C(=N/OC(=O)c2cccc([N+](=O)[O-])c2)C=CC1=O	PLK1 PBD block 4.2µM, G9a block 10µM
O=C(O)Cn1c2c(c3ccccc31)CSc1ccc(Cl)cc1-2	PLK1 PBD block 13µM, BAZ2B inh inconclusive, G9a block inconclusive, VDR inh inconclusive, JMJD2A Tudor inh inconclusive
CC1(C)CC[C@]2(C(=O)n3ccnc3)CC[C@]3(C)[C@H](C(=O)C=C4[C@@]5(C)C=C(C#N)C(=O)C(C)(C)[C@@H]5CC[C@]43C)[C@@H]2C1	PLK1 PBD block 1.7µM, VDR inh 45µM, JMJD2A Tudor inh inconclusive (no result: BAZ2B inh, G9a block)
COc1ccc(S(=O)(=O)N2CCOCC2)cc1NC(=O)Cc1sc(C)nc1-c1ccc(F)cc1	G9a block 50µM
COc1cc(NC(=O)CSc2nc(-c3ccc(C(C)C)cc3)no2)cc(OC)c1	none (no result: PLK1 PBD block)
CC(=O)N1CCOc2cc(S(=O)(=O)NCc3ccc(C)cc3)c(Cl)cc21	none (no result: PLK1 PBD block)
COc1ccc(-c2nc(CSCC(=O)N3CCc4ccccc4C3)c(C)o2)cc1OC	PLK1 PBD block inconclusive, G9a block 35µM, VDR inh inconclusive, JMJD2A Tudor inh inconclusive
COc1ccc2nc(N3C(=O)C(O)=C(C(=O)c4ccco4)C3c3ccc(C)o3)sc2c1 (stereo not drawn)	PLK1 PBD block 19µM, BAZ2B inh 45µM, G9a block 25µM, VDR inh inconclusive, JMJD2A Tudor inh inconclusive
CN(C)c1ccc(C(CNC(=O)c2ccc(C(C)(C)C)cc2)N2CCCC2)cc1 (stereo not drawn)	BAZ2B inh 28µM, G9a block 16µM, HP1b chromo inh inconclusive, JMJD2A Tudor inh 45µM (no result: PLK1 PBD block)
Cc1cc(C(=O)NNc2ccc(C)c(C)c2)no1	G9a block 2.5µM
CCOc1ccc(C(=O)Nc2cccc3cccnc23)cc1	none
COc1ccc2sc(-c3ccc(N(C)C)cc3)c(C#Cc3cncn3C)c2c1	JMJD2A Tudor inh 22.4µM (no result: BAZ2B inh, G9a block)
Cc1cccc(OCC(=O)N(Cc2ccc(N(C)C)cc2)C2CCS(=O)(=O)C2)c1 (stereo not drawn)	BAZ2B inh inconclusive, JMJD2A Tudor inh inconclusive (no result: G9a block)
COc1ccc(-n2c(SCC(=O)Nc3ncc(Cl)cc3Cl)nc3ccccc32)cc1	G9a block 45µM (no result: PLK1 PBD block, HP1b chromo inh, VDR inh, JMJD2A Tudor inh)
CC(C)Cn1c(N)c(C(=O)CSc2nc3ncc(Cl)cc3[nH]2)c(=O)n(C)c1=O	G9a block 28µM, JMJD2A Tudor inh inconclusive
CCCCN(C)CCn1c(=S)[nH]c2cc(OCC)c(OCC)cc2c1=O	G9a block 11µM
O=C(c1cnc2n(c1=O)CCS2)N1CCc2ccccc21	none
c1ccc(-c2nn[nH]n2)cc1	G9a block inconclusive
O=C(NCc1ccccc1Cl)c1c2c(nc3ccccc13)C(=O)N(C1CCCCC1)C2	BAZ2B inh inconclusive (no result: PLK1 PBD block)
CC1CCN(C(=S)NC(=O)c2ccccc2)CC1	none
CCCNC(=O)C1(C)CCCN(C(=O)c2cc(C)n(C(C)(C)C)n2)C1 (stereo not drawn)	none (no result: BAZ2B inh, G9a block, HP1b chromo inh, VDR inh, JMJD2A Tudor inh)
O=C(C1=C(O)C(=O)N(CCOCCO)C1c1cccs1)c1cccs1 (stereo not drawn)	BAZ2B inh inconclusive, G9a block 45µM, JMJD2A Tudor inh inconclusive

Compound activity as filed in PubChem BioAssay.
